# PHOSPHO1 block = PHOSPHO1 (human) inhibition; recombinant PHOSPHO1, absorbance phosphatase assay; inhibition, % at 13.3 µM; hit rate 1.1% among 290,000; AID 1565; in the data active = inhibition above about 60%
# Target sequence (Q8TCT1 whole entry, looked up): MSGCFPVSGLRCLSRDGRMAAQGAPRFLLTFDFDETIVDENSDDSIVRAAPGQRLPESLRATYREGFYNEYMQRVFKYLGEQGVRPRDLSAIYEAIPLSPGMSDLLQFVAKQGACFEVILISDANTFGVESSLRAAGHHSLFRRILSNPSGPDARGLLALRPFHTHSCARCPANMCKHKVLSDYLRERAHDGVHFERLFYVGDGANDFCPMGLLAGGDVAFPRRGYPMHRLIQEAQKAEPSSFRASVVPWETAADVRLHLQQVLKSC
# G6PDH CS = counter-screen for G6PDH assay hits: L. mesenteroides G6PDH inhibition; Purified L. mesenteroides G6PDH, diaphorase/resazurin coupled fluorescence, 45 min; inhibition, % at 5 µM; hit rate 0.12% among 200,000; AID 1020; in the data active = inhibition above about 50%
# SUMO HTRF inh = blocks human SUMOylation mediated by UBC9 | hit rate 0.36% among 290,000 | HTRF SUMOylation assay, SAE1/SAE2 + UBC9, in vitro | inhibition, % at 35 µM; in the data active = inhibition above about 50%, passing the limit was not always enough; inconclusive = no clear call, values can overlap the other calls
# Target sequence (P63279 whole entry, looked up): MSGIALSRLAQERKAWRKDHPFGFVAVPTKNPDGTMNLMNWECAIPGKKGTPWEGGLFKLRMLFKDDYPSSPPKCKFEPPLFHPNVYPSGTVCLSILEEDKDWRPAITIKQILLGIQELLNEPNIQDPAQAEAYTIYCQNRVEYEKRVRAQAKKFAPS
# p97 inhibitor = human p97 ATPase inhibition; P55072; AID 1481; inhibition, % at 8 µM; hit rate 0.42% among 220,000; recombinant p97 ATPase, Kinase-Glo ATP luminescence, 3 h; in the data active = inhibition above about 15%;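 also: 0% = DMSO vehicle and 100% = wells lacking enzyme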
# PfM18AAP inh-1 = blocks P. falciparum M18 aspartyl aminopeptidase; recombinant PfM18AAP, H-Glu-NHMec fluorogenic cleavage; inhibition, % at 7.35 µM; hit rate 1.2% among 290,000; AID 1822;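 active = inhibition above the campaign mean inhibition over all tested compounds plus 3 SD, cut at about 28% in these data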;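 also: 0% = plate median of test compound wells and 100% = 2 mM ZnCl2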
# HDAC3 inhib = blocks human histone deacetylase 3; O15379; inhibition, % at 8.3 µM; recombinant HDAC3, fluorogenic peptide/trypsin coupled, fluorescence; hit rate 0.15% among 320,000; in the data active = inhibition above about 26%, passing the limit was not always enough; inconclusive = no clear call, values can overlap the other calls
# PfM18AAP inh-2 = confirmation of Plasmodium falciparum M18 aspartyl aminopeptidase inhibitors; shares compounds with PfM18AAP inh-1; recombinant PfM18AAP, H-Glu-NHMec fluorogenic cleavage; inhibition, % at 7.35 µM; hit rate 28% among 2,400; AID 2170;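 active = mean inhibition over replicate wells above the hit cutoff set for the earlier primary screen, cut at about 29% in these data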;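 also: 0% = median of test compound wells and 100% = 2 mM ZnCl2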
# CTSL1 counter = Cathepsin L (human) inhibition, confirmation; shares compounds with PfM18AAP inh-1; purified cathepsin L1, Z-Leu-Arg-MCA fluorescence; inhibition, % at 5.96 µM; 2,400 tested, under 10 active;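 active = average inhibition across replicates above the hit cutoff set in the earlier primary screen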;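 also: 0% = median of test compound wells and 100% = Z-Phe-Ala-diazomethylketone 1 µM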
# * = called active by the depositor; ? = inconclusive; / = no result given. Hits are enriched below; roughly 2.5% of the tested compounds scored in any of these assays.
SMILES,PHOSPHO1 block,G6PDH CS,SUMO HTRF inh,p97 inhibitor,PfM18AAP inh-1,HDAC3 inhib,PfM18AAP inh-2,CTSL1 counter
COc1cccc(/C=N/Nc2nnc(C)n2N)c1OCc1ccccc1Cl,16,-13,4,5,41*,2,-31,2
O=C(Nc1nc(=O)c2ccccc2s1)c1ccc(F)cc1,2,9,6,4,42*,4,-32,-1
CC(=O)c1sc2nsc(SCCN3CCCCC3)c2c1N,70*,/,15,0,33*,13,-41,-5
COc1cc(C2CC(=O)N3CN(Cc4ccco4)CSC3=C2C#N)ccc1OCc1ccccc1 (centres undefined),41,14,11,1,24,4,/,/
CCN1CCN(C(=S)c2ccc(OC)cc2)CC1,8,-2,-8,0,45*,-3,13,1
Cc1ccc(-c2cn3c(=S)[nH]nc3s2)cc1,68*,6,-4,6,64*,9,46*,1
O=C(CN1C(=O)c2ccccc2S1(=O)=O)c1ccc(O)c(O)c1,27,/,3,10,47*,5,35*,5
O=C(/C=C/c1ccc(O)c(O)c1)OC1C(O)CC(OC(=O)/C=C/c2ccc(O)c(O)c2)(C(=O)O)CC1O (centres undefined),34,/,15,11,76*,8,64*,6
COc1ccc(Cl)cc1NC(=O)CN(C)C(=O)c1cn2ccccc2n1,/,/,/,/,/,6,/,/
O=C(NNc1cc(Cl)ccc1Cl)c1cccs1,8,/,-6,-5,52*,2,28,-1
COc1ccc(OCC(=O)N/N=C2\CCCCc3ccccc32)cc1,15,-4,2,1,7,6,/,/
O=C1OCCC1Sc1nc2ccccc2c(=O)n1Cc1ccccc1 (centres undefined),-1,6,9,5,-1,1,/,/
CSC1=NS(=O)(=O)c2c(C)nn(C)c2S1,90*,/,1,4,57*,16,-14,-6
O=C(O)Cc1sc(Nc2cccc3ccccc23)nc1-c1ccc(Cl)cc1,9,/,-4,/,15,-1,/,/
Cc1cnc(SCCc2ccncc2)nc1C,7,-9,-9,2,62*,1,-8,-1
CC1(C#CC[N+]2(C)CCCCC2)CCC2C(O1)c1ccccc1OC2(C)C (centres undefined),-5,7,16,2,-1,0,/,/
Cc1nc2c3cc(F)ccc3n(Cc3ccc(F)cc3)c2s1,-20,17,80,-1,3,15,/,/
Cc1cc(C)c2oc(=O)cc(CN3CCCCC3)c2c1,20,/,1,/,-3,-4,/,/
CCOCCCN(C(=O)CCC(=O)Nc1cc(C)on1)C(C(=O)NC(C)(C)C)c1ccccc1Cl (centres undefined),24,/,-9,/,7,1,/,/
CCCCN=Cc1c(C)[nH]n(-c2ccccc2)c1=S,68*,14,-6,1,51*,1,-18,1
COc1cccc(C(=O)Nn2cnnc2)c1OC,3,/,0,/,43*,-2,52*,-4
O=C(CCC(=O)OCC(=O)c1ccc([N+](=O)[O-])cc1)NC1CCCCC1,-2,-3,-9,3,34*,5,-8,-12
O=C(CN1C(=O)c2ccccc2S1(=O)=O)c1ccc(F)c(F)c1,53,/,4,/,10,4,/,/
O=c1[nH]c(C2CCN(S(=O)(=O)c3ccccc3C(F)(F)F)CC2)nc2c1nnn2Cc1cccc(F)c1,45,/,-11,/,-6,2,/,/
CC(C)Oc1ccc(-c2nn(-c3ccccc3)cc2/C=c2\sc3ncnn3c2=O)cc1,52,-33,13,0,58*,3,-17,3
SMILES,PHOSPHO1 block,G6PDH CS,SUMO HTRF inh,p97 inhibitor,PfM18AAP inh-1,HDAC3 inhib,PfM18AAP inh-2,CTSL1 counter
CN1C(=O)CS(=O)c2ccc(C(=O)NC3CC3)cc21 (centres undefined),28,0,-12,5,44*,8,-13,2
COc1cc(/C=C(\C#N)C(=O)c2ccc(O)c(O)c2)cc(I)c1O,/,/,/,/,/,13,/,/
CCOC(=O)c1sc(N(Cc2ccccc2)C(=O)CSc2ncn[nH]2)nc1C,6,6,19,3,90*,6,-36,-3
COc1cccc(NC(=O)NNC(=O)CCc2ccc(O)c(O)c2)c1,2,/,23,/,73*,-1,52*,1
COc1ccc(-n2c(Cn3nc(C(F)(F)F)cc3C)n[nH]c2=S)cc1,1,9,-14,4,32*,5,-17,-3
Cc1cc(Cl)ccc1NC(=O)CCC(=O)N/N=C/c1cccnc1,42,/,12,/,13,5,/,/
CCOc1ccc(S(=O)(=O)N2CCC(C(=O)OC(C)C(=O)NC3CCCCC3C)CC2)cc1 (centres undefined),/,/,/,/,/,6,/,/
CC(=O)c1sc(N/N=C\c2c(O)ccc3ccccc23)nc1C,/,/,/,/,/,1,/,/
O=C(NNc1cccc(Cl)n1)Nc1cccc(C(F)(F)F)c1,3,7,-11,-1,54*,11,37*,1
CCOC(=O)[C@@H]1[C@H]2COc3cc(OC)ccc3[C@@H]2N2C(=O)N(c3ccccc3)C(=O)[C@]12C,/,/,/,/,/,-5,/,/
CC(C)(C)c1nnc(NC(=O)c2ccc3c(c2)OCO3)s1,-95,/,8,/,43*,-6,23,-3
N#C/C(=C\c1ccc(O)c(O)c1)C(=O)Nc1cccc2ncccc12,19,/,/,/,63*,3,30*,3
NC(=O)Cn1c(=O)n(CCC(=O)Nc2ccc(F)cc2)c(=O)c2sccc21,56,/,11,/,1,-4,/,/
CC(Cl)C(=O)NNC(=O)CNS(=O)(=O)c1ccccc1 (centres undefined),-1,2,15,8,45*,8,20,-1
COc1cc(/C=C/C(=O)Nc2nnc(CC(C)(C)C)s2)cc(OC)c1OC,13,10,11,6,34*,2,-8,2
COC(=O)c1ccc(COc2ccccc2/C=C/C(=O)c2ccc(OCC(=O)O)cc2)cc1,20,/,27,/,5,6,/,/
CC(C)(C)c1cc(C(=O)N/N=C/c2ccc(-c3ccccc3[N+](=O)[O-])o2)n[nH]1,24,/,23,/,48*,9,-19,3
CCOC(=O)NC1c2ccccc2Oc2ccccc21,16,/,22,2,-12,3,/,/
O=C1CSC(=S)N1c1cccc(O)c1,33,/,-18,/,-8,0,/,/
O=C1C=C(c2ccc3[nH]ccc3c2)C[C@@H](c2ccc(Cl)cc2)C1,/,/,/,/,/,-1,/,/
COc1cccc(/C=N/Nc2nn3cnnc3c3ccccc23)c1,14,8,25,-12,40*,-1,-46,5
Cc1ccsc1/C=C/c1ccc2ccccc2n1,27,9,-11,-3,-13,5,/,/
CCN1C(=O)[C@H]2[C@@H](c3ccc(-c4ccc(OC)cc4)cc3)N3CCC[C@@]3(C(=O)OC)[C@H]2C1=O,/,/,/,/,/,-25,/,/
CCn1cc(CN2CCC(n3nccc3NC(=O)C(OC)c3ccccc3)CC2)cn1 (centres undefined),20,/,3,/,-10,10,/,/
